AmpC no deterg – qHTS Inhibitors of AmpC Beta-Lactamase (assay without detergent); P00811; AmpC nitrocefin hydrolysis, absorbance 480 nm, 0.0001% Triton; Potency, µM (titrated, usually from 57.1 µM), usual class: inhibitors; 330,000 compounds, 0.52% hits; AID 485341, 2010; further: nearly all actives have a fitted effect of over 20% in size
Target sequence (P00811 whole entry, looked up): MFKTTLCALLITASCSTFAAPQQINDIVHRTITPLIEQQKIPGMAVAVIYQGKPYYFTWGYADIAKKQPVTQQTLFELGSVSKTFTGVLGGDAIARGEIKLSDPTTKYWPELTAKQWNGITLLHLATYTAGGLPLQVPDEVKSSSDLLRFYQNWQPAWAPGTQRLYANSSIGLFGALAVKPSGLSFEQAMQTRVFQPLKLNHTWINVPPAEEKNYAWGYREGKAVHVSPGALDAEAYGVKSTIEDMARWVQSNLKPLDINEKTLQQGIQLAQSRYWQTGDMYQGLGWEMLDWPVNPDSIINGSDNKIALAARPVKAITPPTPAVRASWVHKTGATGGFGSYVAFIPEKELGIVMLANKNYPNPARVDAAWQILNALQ
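20 mM phosphate pH 7.0 + 0.01% (detergent screen) or 0.0001% Triton X-100; 5.3 nM AmpC reagent; cpd preinc 15 min RT; nitrocefin (800 uM stock) to start; A480 q20 s × 4 min; Activity was normalised to no-enzyme and no-compound control wells.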
AmpC detergent – qHTS Inhibitors of AmpC Beta-Lactamase (assay with detergent). 370,000 compounds, 0.041% hits. Potency, µM (highest dose often 114 µM), hits mostly inhibitors. P00811. AmpC hydrolysis of nitrocefin, absorbance 480 nm, 0.01% Triton; further: nearly all actives have a fitted effect of over 25% in size
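20 mM phosphate pH 7.0 + 0.01% (detergent screen) or 0.0001% Triton X-100; 5.3 nM AmpC reagent; cpd preinc 15 min RT; nitrocefin (800 uM stock) to start; A480 q20 s × 4 min; Activity was normalised to no-enzyme and no-compound control wells.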
Sm TGR inh – qHTS Assay for the Inhibitors of Schistosoma Mansoni Peroxiredoxins. 360,000 compounds, 3% hits. purified TGR, DTNB reduction, TNB absorbance 405 nm. AID 485364, 2010. Potency, µM (highest dose often 114 µM), actives largely listed as inhibitors; further: nearly all actives have a fitted effect of over 60% in size
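First, TGR (20 nM dispensed) and NADPH were mixed with compound. Second, a 15 min room-temperature incubation followed. Third, further NADPH and then DTNB were added to start the reaction. Finally, TNB absorbance was monitored kinetically.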
Numbers stand for hits; – = inactive; ? = inconclusive; · = no result given; [ ] = remark or other dose. A selection: hits, their analogues and other compounds. The true share with any hit is near 3.3%. The call rests on the fitted dose curve; in most records, active means well fitted curve in the direction sought with a large enough effect; inconclusive means small, poorly fitted or top-dose-only effect, or another doubt; inactive means no such curve, though single readings can be large; an effect the other way counts as inactive or inconclusive.

SMILES	AmpC no deterg	AmpC detergent	Sm TGR inh
Cc1cc(SC#N)cc(C)c1NC(=O)CCl	–	–	14.1µM
COc1ccc(S(=O)(=O)Cc2ccc(C(=O)N3CCCC3)o2)cc1	–	–	44.7µM
Cc1cc(OCC(=O)NNC(=S)NC(=O)c2ccc(Br)o2)ccc1Cl	–	–	–
CC(C)C1NC2(C(=O)c3ccccc3C2=O)C2C(=O)N(c3ccc(F)cc3)C(=O)C12 (stereo not given)	–	–	2µM
COc1ccc(NCC(=O)Nc2cccc(C(F)(F)F)c2)cc1S(=O)(=O)N1CCOCC1	–	·	·
O=C(Nc1ccc2oc(-c3ccccc3)nc2c1)c1ccco1	–	–	–
Cc1ccccc1CNC(=O)COc1ccccc1	–	?	–
O=C(/C=C/c1cccnc1)c1ccc([N+](=O)[O-])cc1	–	–	8.9µM
CC(C)CCn1nnnc1C(c1ccc(N(C)C)cc1)N1CCN(C(=O)c2ccco2)CC1 (stereo not given)	–	?	45µM
Cc1ccc(S(=O)(=O)Cc2ccc(C(=O)N3CCC4(CC3)OCCO4)o2)cc1	–	–	22.4µM
CC(C)c1ccccc1OCC(O)CN1CCN(S(=O)(=O)c2ccc([N+](=O)[O-])cc2)CC1 (stereo not given)	–	–	–
O=C(Cn1[nH]c(=O)c2ccccc2c1=O)OCC(=O)c1ccccc1Cl	–	–	–
CC(=O)c1cc(-c2ccccc2)n(CC(=O)N2CCN(C3CCCC3)CC2)c1C	–	–	40µM
CCCN(CCC)CCCNC(=S)Nc1ccc2nc(N3CCCC3)cc(C)c2c1	–	–	45µM
Cc1ccc(C(=O)CCNc2ccccc2)o1	·	–	25µM
Cc1ccc(C(=O)CCNc2cccc(Br)c2)o1	–	?	56µM
COCCn1c(C)cc(C(=O)COc2cccnc2[N+](=O)[O-])c1C	–	–	?
CCc1cc(SC#N)cc(C)c1NC(=O)CCl	–	–	10µM
COc1cc(OC)cc(C(=O)N2CCC(C(=O)Nc3ccc4c(c3)OCCO4)CC2)c1	–	–	–
Cc1cc(N2CCN(C)CC2)nc2ccc(NC(=O)CCC(=O)NCCc3ccc(Cl)cc3)cc12	–	–	–
O=C(COC(=O)c1ccc(F)c(S(=O)(=O)N2CCOCC2)c1)NCc1ccco1	–	–	–
O=C1C(Cc2ccccc2)S/C(=N/N=C/c2ccco2)N1c1ccccc1 (stereo not given)	–	–	?
COc1ccc(C)cc1NC(=O)c1c2c(nc3ccccc13)C(=O)N(C1CCCCC1)C2	·	–	–
COC(=O)c1cc(S(=O)(=O)N2CCN(c3cccc(Cl)c3)CC2)c[nH]1	–	?	–
CCCCCCCCCCCCCCCC(=O)NCCc1c[nH]c2ccccc12	–	–	–
SMILES	AmpC no deterg	AmpC detergent	Sm TGR inh
COC(=O)C1=C(C)N(Cc2ccc(OC)cc2)C(=O)C1	?	–	–
O=C(CSC1=Nc2ccccc2C2=NC(CC(=O)N3CCN(c4ccccc4)CC3)C(=O)N12)NCC1CCCO1 (stereo not given)	–	–	–
Cc1ccc(-c2nn(-c3ccccc3)cc2CC(=S)N2CCOCC2)cc1	–	–	–
O=S(=O)(N/N=C\c1ccc2c(c1)OCO2)c1ccc(F)cc1	–	?	–
CC(C)CCN1C(=O)c2ccc(C(=O)Nc3ccccn3)cc2C1=O	–	–	–
CCN1CCN(C(=O)CSCc2nc(-c3ccc(OC)c(OC)c3)oc2C)CC1	–	–	–
O=C(CN1CC(=O)Oc2ccccc21)NCc1ccco1	–	–	?
N#Cc1c(/N=C/c2c(O)n(Cc3ccco3)c(=O)[nH]c2=O)sc2c1CCCC2	–	?	89µM
O=C1Cc2ccccc2C(c2ccc(Br)cc2)N1 (stereo not given)	–	–	–
O=C(CCN=C1NS(=O)(=O)c2ccccc21)OCC(=O)c1ccccc1Cl	40µM	–	–
COc1cc(/C=C2/C(=O)ON=C2c2ccccc2)ccc1O	–	–	25µM
O=C1c2ccccc2C(=O)N1CCC(c1ccc(F)cc1)c1ccco1 (stereo not given)	–	–	40µM
O=C(N/C(=C/c1ccco1)C(=O)N1CCc2ccccc21)c1ccco1	–	–	31.6µM
S=C(NCc1ccccc1)NNc1ccccc1	–	–	?
C=CCn1c(CCCNC(=O)CCC)nc2ccccc21	–	–	–
CC(O)CNc1ccc([N+](=O)[O-])cc1S(=O)(=O)N1CCOCC1 (stereo not given)	–	–	–
O=C(Nc1nc2n(n1)C(c1ccc(F)cc1)CC(c1ccccc1)N2)c1ccco1 (stereo not given)	–	–	–
CCSc1nc(-c2ccccc2OC)nc2c1Cc1c(CO)cnc(C)c1O2	·	–	–
O=C1N=C(N2CCOCC2)S/C1=C/c1ccc(-c2ccc(F)cc2)o1	–	–	–
CS(=O)(=O)NC1c2cccc3cccc(c23)C1Sc1nncn1/N=C/c1ccco1 (stereo not given)	–	?	50µM
CC(C)OC(=O)c1cc(NC(=O)C2C3C=CC(O3)C2C(=O)O)cc(C(=O)OC(C)C)c1 (stereo not given)	–	–	–
O=C(NCc1cccnc1)Nc1ccc2c(c1)OCO2	–	–	–
c1ccc(-c2nc(NC3CCCC3)c3ccccc3n2)cc1	–	–	–
CC(=O)n1cc(/C=N/NC(=O)c2cccc(O)c2)c2ccccc21	11µM	–	–
COc1ccccc1-c1ccc(/C=C2/C=C(CC(C)C)OC2=O)o1	?	–	35µM
SMILES	AmpC no deterg	AmpC detergent	Sm TGR inh
CC(C)CN(C(=O)COC(=O)c1ccccc1NCc1ccco1)c1c(N)n(Cc2ccccc2)c(=O)[nH]c1=O	–	–	–
Cc1ccccc1CNC(=O)CCn1nc(C)c2c(C)n(-c3ccccc3)nc2c1=O	–	–	–
O=C(O)c1ccc(N/N=C/c2ccc(-c3ccc(Br)cc3)o2)cc1	–	–	–
CCCCC(=O)OC1=C(C(=O)c2ccccc2)N(C)S(=O)(=O)c2ccccc21	·	–	–
Cc1ccc(NC(=O)CCc2nc3cccnc3n2-c2ccccc2)cc1	·	–	–
O=C1S/C(=C\c2ccc(N3CCOCC3)o2)C(=O)N1Cc1ccc(F)cc1	–	–	5µM
CN(CC1CCN(CCc2cccc(C(F)(F)F)c2)CC1)C(=O)c1ccc(F)cc1F	–	–	39.8µM
Cc1cccn2c(CNCCc3ccccn3)c(C(=O)N3CCOCC3)nc12	–	–	?
O=S(=O)(c1ccc2ccccc2c1)n1nc(-c2ccco2)nc1NCc1cccc(Cl)c1	·	–	–
CC1=NN(Cc2ccccc2)C(=O)C1C(c1ccccc1)C(C#N)C#N (stereo not given)	–	?	–
O=C(NCC1CCCO1)c1cc2ccccc2cc1O (stereo not given)	–	–	–
COCCNC(=O)Cc1c(C)c2c(cc(C)c3c(C(C)(C)C)coc32)oc1=O	–	–	–
COC(=O)c1cc(OC)c(OC)cc1NC(=O)Nc1ccccc1F	–	–	–
O=C(CS(=O)(=O)c1ccccc1)N1CCCCCC1	–	–	–
CCN(CC)c1ccc(C(=O)NCc2nc3cccnc3n2Cc2ccc(C)cc2)cc1	·	–	–
Cc1ccc([N+](=O)[O-])cc1NC(=O)c1ccccc1	–	–	–

Screening data from PubChem BioAssay.
